PubChem BioAssay AID1159580 (chemical genetic matrix, 2015)
Where “and” joins values, the source holds several entries; their conditions need not be identical. Identical values can stand only once. Out of some 5,500 compounds screened, about 2,000 (36%) were called active. Roughly 18% stayed inconclusive and do not appear here. No stated cut-off is given here; in the data, active means normalized growth mostly below about 0.91 (no sharp cut-off); inconclusive means no clear call, values can overlap the other calls; inactive means mostly above about 0.92. The list shows a part of the results.

Experiment: chemical genetic growth profiling, strain panel (AID 1159580);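 further: tested at 20 µM; growth read once vehicle control cultures reached saturation at 30 °C; 1 = growth at the plate median or of vehicle wells; lower values mean less growth of the strain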
Settings: growth OD

Measured: normalized growth

CC(=O)N[C@@H]1[C@@H](C(O)[C@H](O)CO)O[C@](O)(C(=O)O)C[C@@H]1O (some centres not stated)
inactive: S. cerevisiae deletion strains, locus YAL013W, strain DEP1, hits give low values 1.01 | S. cerevisiae deletion strains, locus YBR021W, strain FUR4, hits give low values 1.02 | S. cerevisiae deletion strains, locus YBR229C, strain ROT2, hits give low values 1 | S. cerevisiae deletion strains, locus YCL029C, strain bik1, hits give low values 0.997 | S. cerevisiae deletion strains, locus YDL035C, strain GPR1, hits give low values 1.01 | S. cerevisiae deletion strains, locus YDL074C, strain BRE1, hits give low values 1.04 | S. cerevisiae deletion strains, locus YDL101C, strain DUN1, hits give low values 1.03 | S. cerevisiae deletion strains, locus YDL134C, strain PPH21, hits give low values 1 | S. cerevisiae deletion strains, locus YDL185W, strain tfp1, hits give low values 1.02 | S. cerevisiae deletion strains, locus YDL192W, strain arf1, hits give low values 0.999 | S. cerevisiae deletion strains, locus YDR101C, strain arx1, hits give low values 1 | S. cerevisiae deletion strains, locus YDR150W, strain NUM1, hits give low values 1 | S. cerevisiae deletion strains, locus YDR162C, strain NBP2, hits give low values 1.02 | S. cerevisiae deletion strains, locus YDR318W, strain mcm21, hits give low values 1.01 | S. cerevisiae deletion strains, locus YDR388W, hits give low values 1.01 | S. cerevisiae deletion strains, locus YDR502C, strain sam2, hits give low values 0.998 | S. cerevisiae deletion strains, locus YEL061C, strain CIN8, hits give low values 1 | S. cerevisiae deletion strains, locus YER110C, hits give low values 1 | S. cerevisiae deletion strains, locus YER155C, strain BEM2, hits give low values 1 | S. cerevisiae deletion strains, locus YER167W, strain BCK2, hits give low values 1 | S. cerevisiae deletion strains, locus YGL078C, strain dbp3, hits give low values 0.982 | S. cerevisiae deletion strains, locus YGL086W, strain mad1, hits give low values 1 | S. cerevisiae deletion strains, locus YGL248W, strain PDE1, hits give low values 1.01 | S. cerevisiae deletion strains, locus YGR078C, strain PAC10, hits give low values 1.03 | S. cerevisiae deletion strains, locus YGR135W, strain pre9, hits give low values 1.01 | S. cerevisiae deletion strains, locus YGR229C, strain SMI1, hits give low values 1.02 | S. cerevisiae deletion strains, locus YGR252W, strain gcn5, hits give low values 0.958 | S. cerevisiae deletion strains, locus YHR030C, strain SLT2, hits give low values 0.998 and 1.01 | S. cerevisiae deletion strains, locus YHR079C, strain IRE1 (second series), hits give low values 1.01 | S. cerevisiae deletion strains, locus YHR079C, strain IRE1, hits give low values 1 | S. cerevisiae deletion strains, locus YHR094C, strain hxt1, hits give low values 1.01 | S. cerevisiae deletion strains, locus YHR129C, strain ARP1, hits give low values 1.02 | S. cerevisiae deletion strains, locus YHR200W, strain rpn10, hits give low values 1.01 | S. cerevisiae deletion strains, locus YIL066C, strain RNR3, hits give low values 1.02 | S. cerevisiae deletion strains, locus YIL073C, strain SPO22, hits give low values 1.02 | S. cerevisiae deletion strains, locus YIL125W, strain kgd1, hits give low values 0.993 | S. cerevisiae deletion strains, locus YIR030C, strain dcg1, hits give low values 0.999 | S. cerevisiae deletion strains, locus YJL095W, strain BCK1, hits give low values 1.06 and 0.995 | S. cerevisiae deletion strains, locus YJL134W, strain LCB3, hits give low values 1.01 | S. cerevisiae deletion strains, locus YJL168C, strain set2, hits give low values 1.01 | S. cerevisiae deletion strains, locus YJL187C, strain SWE1 (second series), hits give low values 1.04 | S. cerevisiae deletion strains, locus YJR043C, strain POL32, hits give low values 1.04 | S. cerevisiae deletion strains, locus YJR066W, strain TOR1, hits give low values 0.916 | S. cerevisiae deletion strains, locus YJR075W, strain HOC1, hits give low values 1.02 | S. cerevisiae deletion strains, locus YKL009W, strain mrt4, hits give low values 1.02 | S. cerevisiae deletion strains, locus YKL068W, hits give low values 0.998 | S. cerevisiae deletion strains, locus YKL085W, strain MDH1 (second series), hits give low values 1 | S. cerevisiae deletion strains, locus YKL085W, strain MDH1, hits give low values 1 | S. cerevisiae deletion strains, locus YKL190W, strain CNB1, hits give low values 1.01 | S. cerevisiae deletion strains, locus YKR001C, strain vps1, hits give low values 1.01 | S. cerevisiae deletion strains, locus YLR039C, strain RIC1, hits give low values 1.02 | S. cerevisiae deletion strains, locus YLR058C, strain SHM2, hits give low values 1.01 | S. cerevisiae deletion strains, locus YLR102C, strain apc9, hits give low values 1.01 | S. cerevisiae deletion strains, locus YLR113W, strain HOG1, hits give low values 1.05 | S. cerevisiae deletion strains, locus YLR262C, strain YPT6, hits give low values 1.03 | S. cerevisiae deletion strains, locus YLR268W, strain sec22, hits give low values 1.07 | S. cerevisiae deletion strains, locus YLR330W, strain CHS5, hits give low values 1 | S. cerevisiae deletion strains, locus YLR342W, strain FKS1 (second series), hits give low values 1.02 | S. cerevisiae deletion strains, locus YLR371W, strain rom2, hits give low values 1.01 | S. cerevisiae deletion strains, locus YLR418C, strain cdc73, hits give low values 1.01 | S. cerevisiae deletion strains, locus YML016C, strain PPZ1, hits give low values 1.01 | S. cerevisiae deletion strains, locus YML032C, strain rad52, hits give low values 1.05 | S. cerevisiae deletion strains, locus YML124C, strain tub3, hits give low values 0.997 | S. cerevisiae deletion strains, locus YMR078C, strain ctf18, hits give low values 1.01 | S. cerevisiae deletion strains, locus YMR223W, strain ubp8, hits give low values 0.975 | S. cerevisiae deletion strains, locus YMR263W, strain SAP30, hits give low values 1.02 | S. cerevisiae deletion strains, locus YMR307W, strain GAS1, hits give low values 1.01 | S. cerevisiae deletion strains, locus YNL067W, strain RPL9B, hits give low values 1.05 | S. cerevisiae deletion strains, locus YNL128W, strain TEP1, hits give low values 1.03 | S. cerevisiae deletion strains, locus YNL153C, strain GIM3, hits give low values 1.04 | S. cerevisiae deletion strains, locus YNL183C, strain NPR1, hits give low values 0.913 | S. cerevisiae deletion strains, locus YNL233W, strain BNI4, hits give low values 1.03 | S. cerevisiae deletion strains, locus YNL250W, strain rad50, hits give low values 0.999 | S. cerevisiae deletion strains, locus YNL271C, strain bni1, hits give low values 1.01 | S. cerevisiae deletion strains, locus YNL298W, strain CLA4, hits give low values 0.994 | S. cerevisiae deletion strains, locus YNL307C, strain MCK1, hits give low values 1 | S. cerevisiae deletion strains, locus YNL322C, strain KRE1, hits give low values 1 | S. cerevisiae deletion strains, locus YNR052C, strain pop2, hits give low values 1.01 | S. cerevisiae deletion strains, locus YOL006C, strain TOP1, hits give low values 1.15 | S. cerevisiae deletion strains, locus YOL012C, strain htz1 1.02 | S. cerevisiae deletion strains, locus YOL147C, strain pex11, hits give low values 1 | S. cerevisiae deletion strains, locus YOR061W, strain CKA2, hits give low values 1.01 | S. cerevisiae deletion strains, locus YOR069W, strain VPS5, hits give low values 1.01 | S. cerevisiae deletion strains, locus YOR136W, strain idh2, hits give low values 0.986 | S. cerevisiae deletion strains, locus YOR144C, strain elg1, hits give low values 0.994 | S. cerevisiae deletion strains, locus YOR184W, strain ser1, hits give low values 0.994 | S. cerevisiae deletion strains, locus YOR231W, strain MKK1, hits give low values 0.996 | S. cerevisiae deletion strains, locus YOR316C, strain cot1, hits give low values 1.01 | S. cerevisiae deletion strains, locus YPL055C, strain LGE1, hits give low values 1.02 | S. cerevisiae deletion strains, locus YPL241C, strain CIN2, hits give low values 1.01 | S. cerevisiae deletion strains, locus YPL256C, strain CLN2, hits give low values 0.99 | S. cerevisiae deletion strains, locus YPR119W, strain clb2, hits give low values 1 | S. cerevisiae deletion strains, locus YPR141C, strain kar3, hits give low values 0.999 | S. cerevisiae deletion strains, locus YPR163C, strain tif3, hits give low values 1.01 | S. cerevisiae deletion strains, locus YPR167C, strain met16, hits give low values 1 | S. cerevisiae deletion strains, strain wtn01, hits give low values 1.01 | S. cerevisiae strains, strain wild type, hits give low values 1.01
